Data published in PMC5540273 (PLoS ONE, 2017).

Legend:
Conditions in all cases: concentration: 1 μM, replicates: in singlicate; n = 1
NEK11 = tested on: NEK11
NEK1 = tested on: NEK1
NEK2 = tested on: NEK2
NEK3 = tested on: NEK3
NEK4 = tested on: NEK4
NEK5 = tested on: NEK5
NEK6 = tested on: NEK6
NEK7 = tested on: NEK7
NEK9 = tested on: NEK9
NIK = tested on: T1, NIK
T1 construct: gene MAP3K14
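Also: KINOMEscan kinase panel screen.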

Row | Structure (SMILES) | %Inh (NEK11) [%] | %Inh (NEK1) [%] | %Inh (NEK2) [%] | %Inh (NEK3) [%] | %Inh (NEK4) [%] | %Inh (NEK5) [%] | %Inh (NEK6) [%] | %Inh (NEK7) [%] | %Inh (NEK9) [%] | %Inh (NIK) [%]
1 | COc1ccc(-c2coc3ccc(-c4nnc(SCc5ccc(OC)c(C(F)(F)F)c5)o4)cc23)cc1 | 0 | 0 | 8 | 0 | 2 | 0 | 13 | 0 | 0 | 1
2 | O=C(O)C(F)(F)F.O=C(O)C(F)(F)F.O=c1[nH]ccc2nc(N[C@@H]3CCCNC3)nc(Nc3ccc(S(=O)(=O)N4CCOCC4)cc3)c12 [GSK2177277] | 0 | 62 | 80 | 89 | 96.1 | 51 | 46 | 35 | 14 | 87
3 | COc1ccc(Nc2nccc(NCCNC(=O)c3cc4ccccc4s3)n2)cc1 [GSK1379896] | 3 | 0 | 22 | 0 | 14 | 13 | 0 | 0 | 21 | 7
4 | Oc1cc(Nc2ccnc3cc(I)ccc23)ccc1F [GW552771] | 0 | 0 | 0 | 1 | 38 | 0 | 0 | 0 | 0 | 0
5 | c1ccc(-c2n[nH]cc2Nc2ccnc3ccccc23)nc1 [GW694077] | 0 | 7 | 99.1 | 3 | 0 | 6 | 0 | 0 | 41 | 19
6 | COc1cc(Nc2nccc(-c3c(-c4cccc(NC(=O)c5c(F)cccc5F)c4)nn4ncccc34)n2)cc(OC)c1OC [GSK327238] | 0 | 0 | 92.7 | 0 | 12 | 58 | 17 | 18 | 41 | 13
7 | O=C(Nc1cccc(Oc2ccc3nc(NC(=O)C4CC4)cn3n2)c1)c1ccccc1C(F)(F)F | 0 | 9 | 12 | 26 | 0 | 9 | 0 | 0 | 0 | 0
8 | O=C(NC1CCN(c2ccnc(Nc3ccc(F)cc3)n2)C1)c1cc2ccccc2s1 (centres unmarked) [GSK1379716] | 20 | 0 | 8 | 9 | 0 | 13 | 3 | 0 | 17 | 42
9 | Cl.Cl.NCC(C(=O)Nc1cc(Br)c(-c2ccnc3[nH]ccc23)s1)c1ccccc1 (centres unmarked) [GSK1269851] | 0 | 0 | 15 | 18 | 15 | 0 | 0 | 10 | 9 | 8
10 | Nc1ncnc2c1nc(-c1ccccc1)n2-c1ccccc1 [SKF-97293] | 30 | 23 | 0 | 2 | 26 | 0 | 15 | 6 | 0 | 34
11 | COc1cccc(-c2ccc3c(NC(=O)C4CC4)n[nH]c3n2)c1 [SB-710903] | 36 | 0 | 0 | 18 | 0 | 6 | 0 | 0 | 0 | 0
12 | Cl.c1ccc(-c2ccc3c(Nc4ccc5[nH]ncc5c4)ccnc3c2)nc1 [GW440137] | 0 | 0 | 0 | 11 | 0 | 13 | 0 | 0 | 7 | 10
13 | Clc1ccc(-c2nn3ncccc3c2-c2ccnc(Nc3ccc4c(c3)OCCO4)n2)cc1 [GW829116] | 0 | 0 | 0 | 12 | 0 | 0 | 0 | 0 | 0 | 10
14 | COc1cc2c(cc1OCCN1CCNCC1)ncc1c3ccc(C#N)cc3[nH]c21 | 7 | 0 | 41 | 29 | 100 | 0 | 15 | 0 | 0 | 65
15 | Cl.Cl.NCC(NCc1ccc(-c2ccnc3[nH]ccc23)s1)c1ccccc1 (centres unmarked) [GSK1321565] | 13 | 0 | 0 | 0 | 0 | 10 | 0 | 0 | 6 | 20
16 | COc1cc(Nc2nccc(N3CCC(NC(=O)Nc4cccc(C(C)=O)c4)C3)n2)cc(OC)c1OC (centres unmarked) [GSK1379753] | 0 | 58 | 43 | 41 | 30 | 100 | 1 | 45 | 27 | 5

Row | Structure (SMILES) | %Inh (NEK11) [%] | %Inh (NEK1) [%] | %Inh (NEK2) [%] | %Inh (NEK3) [%] | %Inh (NEK4) [%] | %Inh (NEK5) [%] | %Inh (NEK6) [%] | %Inh (NEK7) [%] | %Inh (NEK9) [%] | %Inh (NIK) [%]
17 | O=C(Nc1n[nH]c2cc(-c3ccoc3)ccc12)C1CC1 [SB-738481] | 4 | 0 | 8 | 2 | 1 | 0 | 11 | 16 | 0 | 9
18 | COc1cccc(C(=O)Nc2cccc(Oc3ccc4nc(NC(=O)C5CC5)cn4n3)c2)c1 | 0 | 16 | 8 | 19 | 0 | 23 | 5 | 0 | 0 | 0
19 | CCn1c(-c2nonc2N)nc2c(C#CC(C)(C)O)nc(OC[C@H](N)c3ccccc3)cc21 [GSK943949] | 0 | 0 | 0 | 3 | 0 | 0 | 14 | 0 | 0 | 72
20 | COCCOCCOc1cc2ncc3c4ccc(C#N)cc4[nH]c3c2cc1OC | 0 | 0 | 53 | 33 | 0 | 0 | 0 | 15 | 7 | 65
21 | COc1ccc(Nc2nccc(N3CCC(NC(=O)Nc4cccc(OC)c4)C3)n2)cc1 (centres unmarked) [GSK1379742] | 0 | 0 | 17 | 0 | 0 | 3 | 0 | 0 | 2 | 7
22 | c1ccc(Oc2ccc(Nc3ccnc4cc(-c5ccc(CNCCN6CCOCC6)o5)ccc34)cc2)nc1 [GW567145] | 45 | 0 | 0 | 0 | 0 | 0 | 0 | 0 | 13 | 28
23 | Cc1ccc(C(=O)N2CC[C@@H](O)C2)cc1-n1c(C)cc(OCc2ccc(F)cc2F)c(Br)c1=O | 0 | 0 | 0 | 31 | 0 | 0 | 0 | 0 | 0 | 0
24 | Cc1ccc(S(=O)(=O)Nc2ccc(Nc3nccc(Nc4cccc5[nH]ncc45)n3)cc2)cc1 [GSK581271] | 27 | 0 | 4 | 0 | 20 | 5 | 0 | 0 | 11 | 0
25 | CC(=O)Nc1nc2cnc(Nc3cc(NC(=O)c4cccc(C5(C#N)CC5)c4Cl)ccc3C)nc2s1 | 0 | 0 | 0 | 18 | 10 | 0 | 4 | 7 | 14 | 0
26 | Cn1cc(-c2ccc3c(c2)CCN3C(=O)Cc2cccc(Cl)c2)c2c(N)ncnc21 [GSK2606590] | 0 | 26 | 66 | 1 | 22 | 32 | 11 | 0 | 18 | 23
27 | CN1CCN(Cc2cccc(-c3ccc4c(Nc5ccc(Oc6ccccc6)cc5)ccnc4c3)c2)CC1 [GW578342] | 28 | 0 | 0 | 3 | 0 | 0 | 0 | 0 | 16 | 24
28 | Fc1ccc(-c2ncn(C3CCNCC3)c2-c2ccnc(Oc3ccc(-c4ccccc4)cc3)n2)cc1 [SB-245391] | 24 | 36 | 25 | 13 | 0 | 4 | 17 | 0 | 7 | 31
29 | Cc1occc1-c1ncc(OC[C@@H](N)Cc2c[nH]c3ccccc23)cc1-c1ccc2[nH]nc(C)c2c1.O=C(O)C(F)(F)F [GSK682037] | 0 | 24 | 0 | 0 | 0 | 24 | 0 | 0 | 8 | 78
30 | O=C(Nc1n[nH]c2nc(-c3ccc(O)cc3)ccc12)C1CC1 [SB-710363] | 0 | 0 | 3 | 17 | 2 | 0 | 0 | 12 | 0 | 2
31 | CCn1c(-c2nonc2N)nc2c(C#CC(C)(C)O)ncc(OCCCCN)c21.O=C(O)C(F)(F)F.O=C(O)C(F)(F)F [GSK507274] | 50 | 0 | 34 | 5 | 34 | 11 | 1 | 0 | 0 | 68
32 | CCS(=O)(=O)c1ccc(OC)c(Nc2nccc(-c3c(-c4cccc(NC(=O)c5c(F)cccc5F)c4)nn4ncccc34)n2)c1 [GSK326180] | 0 | 0 | 4 | 14 | 6 | 15 | 0 | 0 | 10 | 6
